# Results published in PubChem BioAssay (NCI).
# Compounds without any hit were thinned out: in the full panel of roughly 79,000, 15% have a hit. Unmarked numbers belong to inactive results. Active and inactive are the calls of the source. Rule as the data show it: active = growth inhibition above about 70%; inactive = the rest.
# Assay: NCI Yeast Anticancer Drug Screen. Data for the rad50 strain (AID 155);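 also: 0% = growth of vehicle-only cultures of the same strain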
# Conditions: S. cerevisiae rad50 strain growth inhibition; at 50.0 µM; active compounds read high
# In short: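 DNA repair mutant yeast, compound exposure, growth read-out; inhibition is taken relative to vehicle.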
row,Compound,growth inhibition
1,O=C(O)c1ccccc1C(=O)Nc1ccc2ccccc2c1,15.9%
2,O=[N+]([O-])c1ccc(N/N=C2\CCC3CC23)c([N+](=O)[O-])c1 (stereo not given),1%
3,CCOC(=O)c1c(C)[nH]c(-c2csc(N)n2)c1C,-5.3%
4,Cc1cccc(C)c1C,4.8%
5,Cc1cc(N)c(N=Cc2ccccc2[N+](=O)[O-])cc1C,26.2%
6,CN(C)Cc1cccc(C(F)(F)F)c1C(O)c1ccccc1 (stereo not given),7.75%
7,Nc1ccc2cc(S(=O)(=O)O)cc(S(=O)(=O)O)c2c1,39.3%
8,Nc1nc2c(nnn2-c2ccc(Cl)cc2)c(=O)[nH]1,-4.3%
9,C(=C\C1OCCO1)/c1ccccc1,14.4%
10,COc1cccc2c1CCC1=CC(=O)CCC12C (stereo not given),22.1%
11,O=C(NC(=O)c1c(F)cccc1F)Nc1ccc(Cl)nc1,8.75%
12,CC1=C/C(=N/Nc2ccc([N+](=O)[O-])cc2[N+](=O)[O-])CC(C)(C)C1,-21.3%
13,COC1(OC)CC2C(=O)N(Cc3ccccc3)C1C(S(=O)(=O)c1ccccc1)C2C(C)S(=O)(=O)c1ccccc1 (stereo not given),14.1%
14,CC(=O)N/C(=C\c1ccccc1)C(N)=O,9.9%
15,CCCn1cnc2c(SCC(=O)O)nc(N)nc21,-33.3%
16,c1ccc(-c2ccc3c4ccccc4ccn23)cc1,9.2%
17,O=S(=O)(Nc1ncccn1)c1ccc(N=NSC2=NC=NC3=NC=NC32)cc1 (stereo not given),21.3%
18,CC[CH2][Sn]([CH2]CC)([O]C(=O)c1cccnc1SC)[O][Sn]([CH2]CC)([CH2]CC)[O]C(=O)c1cccnc1SC,88.5% (active)
19,CC(=O)c1cccc(NC(=O)Nc2cccc(O)c2)c1,4.5%
20,C#CCN(Cc1ccc2nc(-c3ccccc3)c(Cl)nc2c1)c1ccc(Cl)c(Cl)c1,-15.2%

row,Compound,growth inhibition
1,O=C(NCC1(O)CCCCC1)c1ccccc1,3.65%
2,NC(CCC(N)C(=O)O)C(=O)O (stereo not given),-25.4%
3,COc1cc(CSCC(=O)O)ccc1O,8.95%
4,O=c1[nH]c2nc3ccccc3c(=O)n2/c1=C/c1ccc(Cl)cc1,-1.6%
5,C=CC1=C(C)C2=NC1=CC1=NC(=CC3=C(C)C4=C(O)C(C(=O)OC)C(=C5NC(=C2)C(C)C5CCC(=O)OC/C=C(\C)CCCC(C)CCCC(C)CCCC(C)C)C4=N3)C(CC)=C1C (stereo not given),-17.7%
6,NC(N)=NC(=O)c1ccccc1,-26.4%
7,CC(=O)Nc1ccc(C(=O)NN2C(=O)C(Cl)C2c2ccc(Cl)cc2)cc1 (stereo not given),-50.3%
8,COc1cc([N+](=O)[O-])cc(C=O)c1O,6.8%
9,O=C(O)C1CCCCC1C(=O)Nc1nc2ccccc2[nH]1 (stereo not given),-18.6%
10,CSc1nc2nc[nH]c(=O)c2[nH]1,-3.55%
11,CCSC(OC(C)=O)C(Nc1ccc([N+](=O)[O-])cc1[N+](=O)[O-])C(OC(C)=O)C(OC(C)=O)C(COC(C)=O)OC(C)=O (stereo not given),23.7%
12,CC(C)N(CCN1CCCCC1)c1ccccn1,-0.9%
13,CN(C)c1ccc(N=Nc2ccc(S(=O)(=O)O)cc2)cc1.CN(C)c1ccc(N=Nc2ccc(S(=O)(=O)O)cc2)cc1.[NH-]C1CCCCC1[NH-].[Pt+2],24.2%
14,COC(=O)C1CSC(C)(C)N1 (stereo not given),10.6%
15,O=C(Oc1c(Br)cc(Br)cc1C(=O)Oc1ccccc1)C(=O)Oc1c(Br)cc(Br)cc1C(=O)Oc1ccccc1,52.7%
16,ClCC1COC(CCc2ccccc2)O1 (stereo not given),18.4%
17,COc1ccc(C(C)c2cc(OC)c(OC)cc2OC)cc1 (stereo not given),17.6%
18,COc1cc(CCCCC(=O)O)cc(Br)c1OC,-17.7%
19,CC1CN1C(=O)Nc1cccc2c(NC(=O)N3CC3C)cccc12 (stereo not given),-21.9%
20,Nc1ccc(S(=O)(=O)/N=C(\NS(=O)(=O)c2ccc(N)cc2)c2ccccc2)cc1,15.7%
